This is an account of results in PubChem BioAssay AID624330 (Southern Research Specialized Biocontainment Screening …, 2012).

About 2,100 (0.62%) of roughly 340,000 compounds were called active.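 Rule for the calls: active = first-screen hits whose inhibition reached a set limit at any dose in the follow-up dose series; inconclusive = inhibition above the set first-screen limit but never retested; inactive = the rest.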 These entries were drawn from the full list. Results with a measured potency or affinity are listed apart.

Rac GTPase-activating protein 1 (Homo sapiens), sequence (Q9H0H5 whole entry, looked up): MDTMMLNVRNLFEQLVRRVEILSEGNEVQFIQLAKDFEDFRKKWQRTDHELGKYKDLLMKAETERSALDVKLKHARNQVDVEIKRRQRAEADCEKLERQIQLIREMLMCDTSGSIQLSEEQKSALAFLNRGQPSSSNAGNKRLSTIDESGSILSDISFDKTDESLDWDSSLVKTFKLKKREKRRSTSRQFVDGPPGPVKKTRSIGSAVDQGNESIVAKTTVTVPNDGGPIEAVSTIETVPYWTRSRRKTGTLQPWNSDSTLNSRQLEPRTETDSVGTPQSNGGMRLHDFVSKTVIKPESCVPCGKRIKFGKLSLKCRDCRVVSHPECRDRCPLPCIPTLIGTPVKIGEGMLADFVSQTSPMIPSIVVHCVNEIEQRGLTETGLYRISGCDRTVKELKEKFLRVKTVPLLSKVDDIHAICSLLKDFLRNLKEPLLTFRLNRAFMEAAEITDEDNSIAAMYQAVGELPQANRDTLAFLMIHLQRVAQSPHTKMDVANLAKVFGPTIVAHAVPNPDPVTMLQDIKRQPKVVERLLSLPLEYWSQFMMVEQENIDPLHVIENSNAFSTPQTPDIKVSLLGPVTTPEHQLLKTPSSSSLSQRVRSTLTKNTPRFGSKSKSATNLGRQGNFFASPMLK

This test addresses Rac GTPase-activating protein 1 (Homo sapiens) (UniProt Q9H0H5). Kind of test: MgcRacGAP GTPase-activating activity inhibitors, confirmation, biochemical, ADP Hunter fluorescence, primary and confirmatory (AID 624330).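 Note: fluorescence reports GDP produced by GAP-driven GTP hydrolysis.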 The note with it: MgcRacGAP-stimulated Rac1 GTP hydrolysis, at 30 µM, stronger effect = higher value, GST-tagged Rac1 F28L mutant substrate.
As for `O=CN(/C=C1\Sc2ccccc2C1=O)Cc1ccccc1`, the inhibition is 10% (inactive).

With `Cc1sc2ncnc(N/N=C/c3cccc(O)c3)c2c1C`, the inhibition is 20.2% (inactive).

In the case of `COc1ccc(/C=N/Nc2ncnc3sc(C)c(C)c23)cc1`, the inhibition is 11.8% (inactive).

For `Cc1ccc(Nc2ncnc3sc(C)c(C)c23)cc1`, the inhibition was 18.3% (inactive).

`Cc1sc2ncnc(Nc3ccccc3)c2c1C`: the inhibition was 4.64% (inactive).

In the case of `COCCOc1cc(NC(=O)CS(=O)(=O)CC(=O)N(C)C)c(Cl)cc1Cl`, the inhibition is -10.1% (inactive).

As to `O=C(Nc1cccc(Cl)c1)C1C2C=CC3(O2)C1C(=O)N(CCN1CCCCC1)C3C(=O)NC1CCCCC1` (stereo not given), the inhibition is 4.26% (inactive).

For `CCN(CC)C(=O)CN(c1ccc(C)cc1)S(=O)(=O)c1ccc(SC)cc1`, the inhibition is 3.34% (inactive).

Regarding `COc1ccc(C2CC(=O)Nc3ccccc3S2(=O)=O)cc1OC` (stereo not given), the inhibition was 11.4% (inactive).

For `O=C(Nc1cccc(C(=O)Nc2ccccc2F)c1)c1ccccc1`, the inhibition is -9.87% (inactive).

Regarding `CN(C)c1ccc(/C=C/C(=O)c2cccnc2)cc1`, the inhibition was 10.2% (inactive).

As for `CN(C)c1ccc(/C=C/c2ccncc2)cc1`, the inhibition was 16.4% (inactive).

As for `O=C(CSc1ccc2nnc(-c3cccnc3)n2n1)Nc1ccccc1C(F)(F)F`, the inhibition is 6.49% (inactive).

As to `Oc1ccc(Cl)cc1C=Nc1ccccc1Br`, the inhibition is 4.11% (inactive).

Consider `CCN(CC)c1ccc(N=Cc2cc(Br)ccc2O)cc1`, for which the inhibition is 10.9% (inactive).

For the compound `OCC(CO)(CO)N=Cc1cc(Br)ccc1O`, the inhibition is 8.85% (inactive).

As to `Cc1cccc(C=Nc2ccc3c(c2)oc2ccccc23)c1O`, the inhibition was 25.6% (inactive).

Take `Oc1ccc(Cl)cc1/C=N/c1nccs1`: the inhibition is 3.22% (inactive).

On to `Oc1cccc(C=Nc2cccc3ccccc23)c1O`, for which the inhibition was -2.71% (inactive).

For `COc1ccccc1-c1nnc(SCC(=O)Nc2ccc(S(N)(=O)=O)cc2)n1C`, the inhibition was 7.69% (inactive).

For `C[C@H](CO)N1C[C@H](C)[C@H](CN(C)C(=O)Nc2ccc(C(C)(C)C)cc2)OCc2cnnn2CCCC1=O`, the inhibition is -5.61% (inactive).

For `COc1ccc(OC)c(S(=O)(=O)NCC(=O)NC2CCCc3ccccc32)c1` (stereo not given), the inhibition was 6.06% (inactive).

For `O=C(Nc1ccc2c(c1)OCO2)C1CCCN1C(=O)OCc1ccccc1` (stereo not given), the inhibition is 6.44% (inactive).

Take `C=CCN(CC=C)CCOc1ccc(OC(C)C)cc1`: the inhibition was 26.4% (inactive).

As for `COc1ccc2c(c1)c(C(=O)N/N=C/c1cccc(O)c1)c(C)n2C`, the inhibition was 16.9% (inactive).

As to `COc1ccc2c(c1)c(C(=O)N/N=C/c1ccc(OC)c(OC)c1)c(C)n2C`, the inhibition is -2.93% (inactive).

Take `COc1ccc2nc(C)cc(SCC(=O)N/N=C/c3ccc(O)cc3O)c2c1`: the inhibition is 17.7% (inactive).

On to `COc1ccc2nc(C)cc(SCC(=O)N/N=C/c3ccccc3)c2c1`, for which the inhibition was 5.43% (inactive).

Take `CC(=O)Nc1c2c(nn1-c1ccc(Cl)cc1)CSC2`: the inhibition was 2.25% (inactive).

As to `O=C(CCc1ccccc1)NNC(=O)COc1ccccc1`, the inhibition is 11.8% (inactive).

As to `Cc1ccc2ccc(C(Nc3cccc(C(F)(F)F)c3)c3cccnc3)c(O)c2n1` (stereo not given), the inhibition is 10.8% (inactive).

As for `COc1cc(CCC(=O)OCC(=O)N(CCC#N)c2ccccc2)cc(OC)c1OC`, the inhibition was 7.7% (inactive).

Take `COc1cccc(CNCCO)c1OCc1ccccc1Cl`: the inhibition was 9.99% (inactive).

`CCOc1cc(CNc2ncn[nH]2)ccc1OCC(=O)NC(C)(C)C`: the inhibition was 1.46% (inactive).

`COc1cc(CNc2ncn[nH]2)ccc1OCc1cccc(C)c1`: the inhibition is 8.87% (inactive).

With `CCOc1cc(CNC)ccc1OCC(=O)NC(C)(C)C`, the inhibition was 2.12% (inactive).

For `Oc1ccc(NCc2ccccc2OCc2ccccc2)cc1`, the inhibition was 11.9% (inactive).

`Cc1ccc(NCc2ccccc2OCc2ccccc2F)cc1`: the inhibition was 11.5% (inactive).

In the case of `COc1cc(CNc2ccc3[nH]c(=O)[nH]c3c2)ccc1OCc1ccc(C)cc1`, the inhibition was 16.9% (inactive).

Turning to `COc1cccc(CNc2ccc3[nH]c(=O)[nH]c3c2)c1OCc1ccc(F)cc1`, the inhibition was 26.2% (inactive).

Regarding `COc1ccc(C(=O)Nc2ccncc2)c(OC)c1`, the inhibition is 13.1% (inactive).

Take `Cn1cc(C(=O)C(=O)NC2CCCCC2)c2ccccc21`: the inhibition is 10% (inactive).

Take `COc1ccc(C(CNC(=O)c2ccc(NS(=O)(=O)c3ccc(F)cc3)cc2)N2CCOCC2)cc1` (stereo not given): the inhibition is 4.8% (inactive).

On to `CN(CC(=O)Nc1ccc(F)c(F)c1F)C(=O)CN1C(=O)NC2(CCCC2)C1=O`, for which the inhibition was 9.6% (inactive).

For `CCOC(=O)c1cc2ccc3ccccc3c2oc1=O`, the inhibition was 8.31% (inactive).

As for `Cc1ccc2c(c1)nnn2C1CCN(CC(=O)NNC(=O)c2ccco2)CC1`, the inhibition was 0.28% (inactive).

As to `CCOc1cccc(CNc2ccc(O)cc2)c1OCc1ccc(Cl)cc1`, the inhibition is 19.5% (inactive).

Turning to `CCOc1cccc(CNc2ccc(O)cc2)c1OCc1ccccc1Cl`, the inhibition is 29.3% (inactive).

Turning to `CCCCCCN1C[C@@H](O)[C@H](n2cc(-c3ccc(F)cc3)nn2)C[C@@H]1c1ccc(C)cc1`, the inhibition is 6.07% (inactive).

Take `CNCc1c(OCc2ccccc2F)ccc2ccccc12`: the inhibition is -6.3% (inactive).

As for `O=C1C(=Cc2cccs2)C(=O)c2ccccc21`, the inhibition is 4.2% (inactive).

Regarding `O=C1/C(=C\c2ccco2)SC(=S)N1c1ccccc1`, the inhibition was 23.6% (inactive).

For `O=C1/C(=C/c2ccco2)CCc2ccccc21`, the inhibition is 8.52% (inactive).

For the compound `O=C1NC(=O)/C(=C/c2ccco2)N1`, the inhibition was 11% (inactive).

`O=C1/C(=C\c2ccco2)NC(=S)N1c1ccccc1`: the inhibition was 21.9% (inactive).

`O=C1/C(=C\c2ccco2)CCC/C1=C\c1ccco1`: the inhibition is 38.4% (inactive).

As to `O=C1CNC(=O)/C(=C/c2ccco2)N1`, the inhibition was 14.3% (inactive).

With `O=C1CNC(=O)/C(=C/c2cccs2)N1`, the inhibition is 0.05% (inactive).

For `O=C(NCc1cccc(Cl)c1)c1ccc(CS(=O)Cc2ccccc2Cl)o1` (stereo not given), the inhibition was -7.5% (inactive).

As for `C[C@@H]1CCCCO[C@H](CN(C)C(=O)Nc2ccc3c(c2)OCO3)[C@H](C)CN([C@@H](C)CO)C(=O)c2cc(NS(=O)(=O)c3ccc(Cl)cc3)ccc2O1`, the inhibition is 10.2% (inactive).

With `O=C(CN1CCOc2ccccc21)NCc1ccccc1`, the inhibition was -7.36% (inactive).

As to `O=C(N/N=C\c1ccccn1)C1COc2cc3ccccc3cc2O1` (stereo not given), the inhibition is 15.9% (inactive).

With `CN1/C(=C/C2CC(=O)NC2=O)C(C)(C)c2ccccc21` (stereo not given), the inhibition was 6.09% (inactive).

In the case of `O=c1oc2c(CN3CCCCC3)c(O)ccc2c2c1CCCC2`, the inhibition is -1.27% (inactive).

Take `COc1ccc(-c2noc(CCC(=O)NCCCN3CCC(C)CC3)n2)cc1`: the inhibition was 8.68% (inactive).

As to `O=C(COc1ccc(S(=O)(=O)N2CCCC2)cc1)N1CCN(c2ccccc2F)CC1`, the inhibition is 3.38% (inactive).

Take `CCN(Cc1ccncc1)C(=O)c1ccc2c(c1)S(=O)(=O)c1ccccc1C2=O`: the inhibition was -39.1% (inactive).

`CCC1=NN2C(=N)/C(=C\c3ccc(SCc4ccco4)o3)C(=O)N=C2S1`: the inhibition is 45.8% (inactive).

For the compound `CCCC1=NN2C(=N)/C(=C\c3ccc(SCc4ccco4)o3)C(=O)N=C2S1`, the inhibition is 60.1% (inactive).

With `CCOc1cc(/C=C2\C(=N)N3N=C(S(=O)(=O)CC)SC3=NC2=O)ccc1OC(=O)c1ccco1`, the inhibition was 26.5% (inactive).

`CC1=CN2C(=N)/C(=C/c3ccco3)C(=O)N=C2S1`: the inhibition was 5.23% (inactive).

With `C=CCOc1ccc(/C=C2\C(=N)N3N=C(S(=O)(=O)CC)SC3=NC2=O)cc1OC`, the inhibition is -6.72% (inactive).

Turning to `CCS(=O)(=O)C1=NN2C(=N)/C(=C\c3ccc(OC(=O)c4ccco4)c(OC)c3)C(=O)N=C2S1`, the inhibition is 30.5% (inactive).

As to `CCOc1cc(/C=C2\C(=N)N3N=C(S(C)(=O)=O)SC3=NC2=O)ccc1OCCOc1cccc(OC)c1`, the inhibition is 12.1% (inactive).

For the compound `COc1cc(/C=C2/C(=N)N3C=CSC3=NC2=O)ccc1OCCCOc1cc(C)ccc1C`, the inhibition is 4.39% (inactive).

With `CCC(=O)Nc1cc(-c2nn(C)c(=O)c3ccccc23)ccc1N1CCOCC1`, the inhibition was 1.97% (inactive).

For the compound `Cc1csc(SC(C)C(=O)NCc2ccc3c(c2)OCO3)n1` (stereo not given), the inhibition is 6% (inactive).

Regarding `Cc1ncc(C[n+]2csc(CCOC(=O)C34CC5CC(CC(C5)C3)C4)c2C)c(N)n1`, the inhibition was 1.84% (inactive).

With `CCOc1ccccc1OCC(=O)Nc1cc(S(=O)(=O)N2CCCCC2)ccc1OC`, the inhibition was 10.7% (inactive).

For the compound `Cn1c(Cc2ccccc2)nnc1SCc1nc2ccccc2c(=O)[nH]1`, the inhibition was 0.95% (inactive).

In the case of `COCC(=O)N1CCC(Oc2ccc(C(=O)N(C)Cc3nccs3)cc2)CC1`, the inhibition was 3.05% (inactive).

On to `CSc1ccccc1NC(=O)c1cccc(S(=O)(=O)N2CCN(C)CC2)c1`, for which the inhibition is 2.55% (inactive).

Regarding `C[C@H]1CCCCO[C@@H](CN(C)S(=O)(=O)c2ccc(F)cc2)[C@@H](C)CN([C@@H](C)CO)C(=O)c2cc(NC(=O)Nc3ccc4c(c3)OCO4)ccc2O1`, the inhibition is 9.48% (inactive).

As for `CCN(CC)CCCNC(=S)N1CCn2c(nc3ccccc32)C1`, the inhibition is 6.61% (inactive).

Regarding `O=C(NCC1CCCO1)c1cc([N+](=O)[O-])ccc1Cl` (stereo not given), the inhibition is 2.41% (inactive).

Turning to `O=C(CC1CCCC1)NNC(=O)c1ccc(Br)cc1`, the inhibition was 10.1% (inactive).

As to `CC1=NN(c2ccc(Br)cc2)C(=O)/C1=C/c1ccc(-c2ccccc2C(=O)O)o1`, the inhibition was 7.93% (inactive).

Take `CC1=NOC(=O)/C1=C\c1ccc(-c2cccc(Cl)c2)o1`: the inhibition is 12.5% (inactive).

In the case of `CC1=NN(c2ccc(Cl)c(C(=O)O)c2)C(=O)/C1=C\c1ccc(-c2ccc(C(=O)O)cc2)o1`, the inhibition is 20.6% (inactive).

Consider `CC1=NOC(=O)/C1=C/c1ccc(-c2ccc(Cl)cc2)o1`, for which the inhibition is 13% (inactive).

Turning to `CC(=O)NCC1CCCN(Cc2cn(-c3ccccc3)nc2-c2ccc3c(c2)OCO3)C1` (stereo not given), the inhibition is -2.78% (inactive).

As for `COc1ccc(/C=N/NC(=O)CNC(=O)c2cccs2)cc1`, the inhibition is 2.55% (inactive).

Regarding `O=C(CNC(=O)c1ccco1)N/N=C/c1ccc(O)c([N+](=O)[O-])c1`, the inhibition was 1.55% (inactive).

As for `COc1cc(/C=N/NC(=O)c2cccs2)ccc1O`, the inhibition is 9.66% (inactive).

As to `COc1cccc(/C=N/NC(=O)CNC(=O)c2ccco2)c1O`, the inhibition was 13.1% (inactive).

As usually defined, the inhibition is the relative decrease from the control value, in per cent.
